Experiment [1] in a line: APR_HepG2_NuclearSize_24hr: Apredica 24-hour HepG2 Assay for Nuclear Size (AID 2282907). Conditions: high-content imaging, actives raise or lower the signal. A digest of the protocol:
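Compounds in DMSO (final 0.5%) were added to human HepG2 hepatoma cells at ten concentrations up to 200 uM for 24 hr. Fixed nuclei were stained with Hoechst 33342, and nuclear diameter was quantified from automated images.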

Experiment [2] is described as follows: APR_HepG2_CellLoss_24hr: Apredica 24-hour HepG2 Assay for Cell Loss (AID 2282908).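 On AC50: fit in both directions so a hit may be cell loss or gain.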 To be noted: high-content imaging. A digest of the protocol: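 Cell number is quantified by fluorescence imaging of Hoechst 33342-stained nuclei following dosing at 0.39–200 uM in 0.5% DMSO. Curves are fitted in both directions from the DMSO baseline.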
Experiment [3] is described as follows: APR_HepG2_MitoticArrest_24hr: Apredica 24-hour HepG2 Assay for Mitotic Arrest (AID 2282910). Conditions: high-content imaging, actives raise or lower the signal. A digest of the protocol: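 Compounds are dosed onto HepG2 cells across ten concentrations up to 200 uM for 24 hr. Cells are then fixed in 3.7% formaldehyde, permeabilised, and labelled for phospho-histone H3 and nuclei; images are scored by cell cycle analysis and fitted bidirectionally relative to DMSO.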

Experiment [4] in a line: APR_HepG2_MitoMembPot_24hr: Apredica 24-hour HepG2 Assay for Mitochondrial Membrane Potential (AID 2282911). To be noted: imaging, actives raise or lower the signal. A digest of the protocol: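 Mitochondrial membrane potential imaged via MitoTracker Red CMXRos (250 nM, 30 min pre-fixation) in fixed HepG2 cells with Hoechst nuclear identification. Ten concentrations 0.39–200 uM, 24 h treatment, 0.5% DMSO; CCCP as positive control.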

Experiment [5] can be described thus: APR_HepG2_MitoMass_24hr: Apredica 24-hour HepG2 Assay for Mitochondrial Mass (AID 2282912). To be noted: high-content imaging, actives raise or lower the signal. A digest of the protocol:
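The liver line HepG2 was dosed in duplicate across a 0.39–200 uM series, with final DMSO held at 0.5% v/v, and harvested at 24 hr. High-content imaging measured mitochondrial dye staining.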

Experiment [6] can be described thus: APR_HepG2_p53Act_24hr: Apredica 24-hour HepG2 Assay for p53 Activation (AID 2282913).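 Further: p53 protein immunofluorescence averaged per cell in HepG2 with Hoechst nuclei.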 To be noted: high-content imaging, actives raise or lower the signal. A digest of the protocol: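 Fluorescence imaging of formaldehyde-fixed HepG2 cells labelled for p53 and with Hoechst, 24 h after dosing (0.39–200 uM, duplicate wells, 0.5% v/v DMSO). Signal fitted in both directions relative to DMSO.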

Experiment [7] is described as follows: APR_HepG2_CellLoss_72hr: Apredica 72-hour HepG2 Assay for Cell Loss (AID 2282915). Conditions: high-content imaging. A digest of the protocol:
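Cell number comes from Hoechst 33342-labelled nuclei, imaged at 20x after 3.7% formaldehyde fixation. Dosing was 0.39–200 uM, ten concentrations in duplicate, 0.5% DMSO final, for 72 h. Bidirectional fit relative to DMSO baseline.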

Experiment [8] can be described thus: APR_HepG2_P-H2AX_72hr: Apredica 72-hour HepG2 Assay for H2AX Phosphorylation (AID 2282916).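 Further: phospho-histone H2A.x immunostain intensity per cell marking DNA damage.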 Conditions: imaging, actives raise or lower the signal. A digest of the protocol:
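Following 72 hr treatment with 0.39–200 uM compound, HepG2 cells were formaldehyde-fixed, permeabilized and stained for phospho-H2A.x; signal was measured by high-content imaging and fitted bidirectionally against DMSO controls.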

Experiment [9] in a line: APR_HepG2_MitoMembPot_72hr: Apredica 72-hour HepG2 Assay for Mitochondrial Membrane Potential (AID 2282917). To be noted: imaging, actives raise or lower the signal. A digest of the protocol:
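Membrane potential read by MitoTracker Red CMXRos (250 nM, 30 min, pre-fixation) fluorescence imaging of HepG2 after 72 hr exposure. Ten concentrations, 0.39–200 uM, duplicate wells, 0.5% DMSO; fitted in both directions against DMSO baseline.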

Experiment [10] is described as follows: APR_HepG2_MitoticArrest_72hr: Apredica 72-hour HepG2 Assay for Mitotic Arrest (AID 2282918). Conditions: high-content imaging, actives raise or lower the signal. A digest of the protocol: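 High-content imaging of fixed human HepG2 cells after 72 h compound exposure (0.39–200 uM, duplicates, 0.5% DMSO); mitotic arrest scored from phospho-histone H3 and nuclear Hoechst staining relative to DMSO.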

The nature of experiment [11]: APR_HepG2_MicrotubuleCSK_72hr: Apredica 72-hour HepG2 Assay for Microtubule CSK Stabilty (AID 2282919). To be noted: HepG2 microtubule cytoskeleton, high-content imaging, actives raise or lower the signal. A digest of the protocol: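 Read-out is tubulin fluorescence intensity from high-content imaging of HepG2 cells, with nuclei identified by Hoechst 33342. Treatment lasts 72 h at 0.39–200 uM, and curves are fitted bidirectionally against the DMSO negative control.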

A short description of experiment [12]: APR_HepG2_P-H2AX_24hr: Apredica 24-hour HepG2 Assay for H2AX Phosphorylation (AID 2282920). To be noted: high-content imaging, actives raise or lower the signal. A digest of the protocol: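 High-content imaging of phospho-histone H2A.x immunofluorescence, nuclei counterstained with Hoechst 33342, in fixed HepG2 cells. Compounds ran 0.39–200 uM in duplicate for 24 h, final DMSO 0.5%. Signal change fitted both directions against DMSO.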

Experiment [13] can be described thus: APR_HepG2_StressKinase_72hr: Apredica 72-hour HepG2 Assay for Stress Kinase (AID 2282921). Conditions: HepG2 stress kinase (phospho-c-Jun) imaging, actives raise or lower the signal. A digest of the protocol:
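Fluorescence intensity of Cy3-tagged anti-phospho-c-Jun antibody, quantified per cell from Hoechst-defined nuclei across six images per well, served as the read-out following 72 h exposure (0.39–200 uM, 0.5% v/v DMSO).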

Experiment [14] in a line: APR_HepG2_StressKinase_24hr: Apredica 24-hour HepG2 Assay for Stress Kinase (AID 2282922). To be noted: HepG2 stress kinase (phospho-c-Jun) imaging, actives raise or lower the signal. A digest of the protocol:
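HepG2, 24 hr dosing, 0.39–200 uM in duplicate, 0.5% DMSO; formaldehyde fix (3.7%), 0.5% Triton X-100; anti-phospho-c-Jun + Cy3 secondary, Hoechst counterstain; ArrayScan imaging; bidirectional curve fit vs DMSO baseline.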

Experiment [15] can be described thus: APR_HepG2_MitoMass_72hr: Apredica 72-hour HepG2 Assay for Mitochondrial Mass (AID 2282924).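 Further: MitoTracker Red CMXRos stain intensity per cell imaged as mitochondrial mass.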 Conditions: high-content imaging, actives raise or lower the signal. A digest of the protocol: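 HepG2, 72 hr cmpd, 10 conc 0.39–200 uM in dup, DMSO 0.5% v/v. MitoTracker Red CMXRos 250 nM 30 min pre-fix; formaldehyde 3.7% fix 30 min RT. HCS imaging, gain/loss fit vs DMSO.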

Experiment [16] in a line: APR_HepG2_NuclearSize_72hr: Apredica 72-hour HepG2 Assay for Nuclear Size (AID 2282925). Conditions: high-content imaging, actives raise or lower the signal. A digest of the protocol:
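HepG2; cpd 0.39–200 uM, 10 conc, duplicate; 72 h; DMSO 0.5% v/v; fix 3.7% formaldehyde 30 min RT; Triton permeabilization; Hoechst 2 ug/mL; HCS imaging 20x; nuclear diameter; gain/loss fit vs DMSO.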

Experiment [17] in a line: APR_HepG2_CellCycleArrest_72hr: Apredica 72-hour HepG2 Assay for Cell Cycle Arrest (AID 2282914). To be noted: high-content imaging, actives raise or lower the signal. A digest of the protocol: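 Read-out: nuclear DNA content from Hoechst 33342 high-content imaging (20x, six fields/well) after 3.7% formaldehyde fixation, fitted bidirectionally against DMSO. Treatment was 72 h in HepG2, ten concentrations 0.39–200 uM, duplicate, 0.5% DMSO.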

Experiment [18] can be described thus: APR_HepG2_p53Act_72hr: Apredica 72-hour HepG2 Assay for p53 Activation (AID 2282923).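 Further: average cellular p53 protein immunofluorescence intensity in HepG2 cells.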 Conditions: high-content imaging, actives raise or lower the signal. A digest of the protocol: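 HepG2 monolayers receive test compounds in duplicate at ten concentrations (0.39 through 200 uM) for 72 hr. They are then formaldehyde-fixed, antibody-labelled for p53, Hoechst-stained and imaged, with activity fitted bidirectionally versus DMSO.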

Broadly, the AC50 is the midpoint of the concentration-response curve, whichever way the signal moves.

Activity calls are given as the source filed them. How the source made its calls: active means hit-call score of the fitted dose curve at least 0.9, where 1 is the maximum; inactive means score below 0.9.

With `CCOC(=O)[C@H](C)Oc1ccc(Oc2nc3ccc(Cl)cc3o2)cc1`, the result in [1], in [2], in experiment [3], in [5], in experiment [6] and in [8] was inactive. For the same molecule, the molecule was called inactive in experiment [9], in [10], in experiment [11], in [12], in experiment [13] and in experiment [14]. The result in experiment [15] and in experiment [16] was inactive. Further, the figures for the concentration at half-maximal activity (AC50) in experiment [4] and in experiment [7] were 96.7 µM (active) and 117 µM (active), respectively.
For `COc1c(Cl)ccc(Cl)c1C(=O)O`, the molecule was called inactive in experiment [1], in [2], in [3], in experiment [4], in experiment [5] and in [17]. Also, the call in experiment [7], in experiment [8], in experiment [9], in experiment [10], in experiment [11] and in [12] was inactive. Further, the result in experiment [13] and in [16] was inactive.
`OB(O)O`: the result in experiment [1], in experiment [2], in experiment [3], in [4], in [5] and in experiment [6] was inactive. Further, the outcome in [7], in experiment [8], in [9], in experiment [10], in [11] and in experiment [12] was inactive. The outcome in experiment [13], in experiment [18] and in experiment [16] was inactive.
In the case of `N#CSCSc1nc2ccccc2s1`, the call in [1], in [3], in experiment [4], in [5], in experiment [8] and in [10] was inactive. Besides, the molecule was called inactive in experiment [11], in [12], in experiment [13] and in experiment [16]. The AC50 in experiment [2] is 42.9 µM (active); in [7], 10 µM (active); in experiment [9] it was 25.2 µM (active).
As for `COC(=O)c1ccccc1S(=O)(=O)NC(=O)Nc1nc(OC(F)F)cc(OC(F)F)n1`, the outcome in experiment [1], in experiment [2], in [3], in experiment [4], in experiment [5] and in [6] was inactive. For the same molecule, the molecule was classed as inactive in experiment [7], in experiment [8], in experiment [9], in experiment [10], in experiment [11] and in experiment [12]. The outcome in [13], in experiment [14], in [18], in [15] and in experiment [16] was inactive.
Take `Cc1nn(C)c(Oc2ccccc2)c1C=NOCc1ccc(C(=O)OC(C)(C)C)cc1`: the outcome in experiment [1], in experiment [3], in experiment [4], in [5], in [6] and in experiment [8] was inactive. Also, the result in [9], in experiment [12], in [13], in experiment [14] and in experiment [16] was inactive. The AC50 in experiment [2] is 6.62 µM (active); in experiment [7], 19.8 µM (active); in experiment [10] it was 40.3 µM (active); in [11], 21.2 µM (active).
`CCCOC(=O)NCCCN(C)C`: the outcome in experiment [1], in experiment [2], in [3], in [4], in experiment [5] and in [6] was inactive. Moreover, the outcome in experiment [7], in experiment [8], in [9], in [10], in experiment [11] and in experiment [12] was inactive. Further, the result in experiment [13], in experiment [14], in [15] and in experiment [16] was inactive.
